PubChem BioAssay (NCI)
The panel holds about 79,000 compounds, 15% with a hit somewhere; the sample as a whole holds those more often. A number with no mark means an inactive call. Activity calls are given as the source filed them. Rule as the data show it: active = growth inhibition above about 70%; inactive = the rest.

Key:
[1] = NCI Yeast Anticancer Drug Screen. Data for the rad50 strain (AID 155);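 also: 0% = growth of vehicle-only cultures of the same strain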; conditions: S. cerevisiae rad50 strain growth inhibition, hits give high values
In short: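 Yeast carrying a defined DNA repair defect were exposed to test compounds, and growth was compared with vehicle-treated controls to give percent inhibition.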

[2] = NCI Yeast Anticancer Drug Screen. Data for the mec2-1 strain (AID 157); conditions: S. cerevisiae mec2-1 strain, hits give high values
In short: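 Compounds were applied to mec2-1 yeast cells. Their growth was then compared with that of vehicle-treated cultures to give growth inhibition.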

[3] = NCI Yeast Anticancer Drug Screen. Data for the sgs1 mgt1 strain (AID 161);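 also: 0% = growth of cultures given vehicle only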; conditions: S. cerevisiae sgs1 mgt1 strain, hits give high values
In short: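 This yeast growth screen uses a strain with defined DNA-repair lesions; compound-treated growth is compared with vehicle-treated growth.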

[4] = NCI Yeast Anticancer Drug Screen. Data for the cln2 rad14 strain (AID 165);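 also: 0% = growth equal to vehicle treated cultures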; conditions: S. cerevisiae cln2 rad14 strain, hits give high values
In short: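 Strain: cln2 rad14 yeast, altered in cell cycle control and DNA damage repair. Read-out: growth inhibition vs vehicle.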

[5] = NCI Yeast Anticancer Drug Screen. Data for the bub3 strain (AID 167); conditions: S. cerevisiae bub3 mutant strain, hits give high values
In short: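 Compounds were applied to a genetically altered yeast strain carrying a cell-cycle control defect. Growth inhibition was scored against vehicle-treated controls.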

[6] = NCI Yeast Anticancer Drug Screen. Data for the mlh1 rad18 strain (AID 175); conditions: S. cerevisiae mlh1 rad18 strain growth inhibition, hits give high values
In short: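 A repair-deficient yeast strain is exposed to test compound, and growth is scored relative to vehicle-treated controls.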

[7] = at 5.0 µM (retest, dose inferred, filed as 0.5)
[8] = at 50.0 µM (retest, dose inferred, filed as 5.0)

Structure (SMILES)	growth inhibition [1, 7]	growth inhibition [1, 8]	growth inhibition ([1]; at 50.0 µM)	growth inhibition [2, 7]	growth inhibition [2, 8]	growth inhibition ([2]; at 50.0 µM)	growth inhibition [3, 7]	growth inhibition [3, 8]	growth inhibition ([3]; at 50.0 µM)	growth inhibition [4, 7]	growth inhibition [4, 8]	growth inhibition ([4]; at 50.0 µM)	growth inhibition [5, 7]	growth inhibition [5, 8]	growth inhibition ([5]; at 50.0 µM)	growth inhibition [6, 7]	growth inhibition [6, 8]	growth inhibition ([6]; at 50.0 µM)
N#Cc1ccccc1[N+](=O)[O-]	16%	95% (active)	67.5%	1%	58%	20.4%	3%	63%	59.8%	-1%	25%	0.35%	-3%	54%	61.4%	4%	93% (active)	79.5% (active)
COc1ccc(C2SCC(=O)N2c2ccc(-c3ccc(-n4c(-c5ccccc5)nc5ccccc5c4=O)cc3)cc2)cc1 (configuration not stated)	0%	33%	21.6%	1%	28%	34.1%	7%	57%	57.4%	42%	41%	13.5%	24%	69%	70.9% (active)	18%	68%	58.1%
Cc1ncc(Br)c(C(=O)O)n1	0%	-7%	6.65%	1%	3%	19.3%	5%	-3%	3.1%	-5%	1%	34.2%	-4%	-6%	0.75%	-1%	-8%	52.9%
Nc1cccc2c1C(=O)c1cccc(Cl)c1C2=O	31%	83% (active)	87.7% (active)	3%	16%	11.8%	0%	14%	21.1%	1%	2%	-82%	5%	21%	58%	11%	30%	50.3%
CCCCN(CCO)CC(O)Cn1cnc2c(N)ncnc21 (configuration not stated) (tested in a mixture with another compound)	-12%	-5%	21.9%	-12%	-8%	-5.45%	-18%	0%	-3.9%	-18%	-7%	18.7%	1%	-8%	3.2%	3%	-4%	25.9%
NC(=Nc1cc2ccccc2c2ccccc12)Nc1cc2ccccc2c2ccccc12	87% (active)	97% (active)	85.8% (active)	91% (active)	99% (active)	77.2% (active)	89% (active)	99% (active)	95.3% (active)	45%	96% (active)	95% (active)	35%	97% (active)	97.7% (active)	97% (active)	97% (active)	97.5% (active)
CCC(Cl)COP(=O)(OCC(Cl)CC)OC(c1ccc(Cl)c(Cl)c1)P(=O)(OCC(Cl)CC)OCC(Cl)CC (configuration not stated)	8%	23%	55%	14%	11%	91.2% (active)	-1%	7%	93% (active)	-10%	1%	76.2% (active)	-3%	9%	55.6%	7%	37%	85.7% (active)
COc1cc(NCCCCCNC(C)C)c2ncc(C)c(C)c2c1	3%	36%	75.7% (active)	-4%	6%	44.5%	3%	23%	61.4%	7%	20%	12.1%	3%	35%	79% (active)	9%	27%	55.4%
CC(C)c1cc(O)c(C(C)(C)C)cc1Cl	-1%	15%	74.5% (active)	2%	38%	77.2% (active)	-1%	24%	77.3% (active)	4%	45%	72.5% (active)	-11%	30%	76.6% (active)	3%	47%	86.8% (active)
Clc1ccc(-c2nnn3ccccc23)cc1	4%	8%	95.3% (active)	12%	9%	93.5% (active)	-3%	12%	95.8% (active)	4%	10%	28.6%	2%	5%	91.7% (active)	13%	51%	94.1% (active)
Cc1cc(=O)oc2c3c(ccc12)OC(c1ccc(Br)cc1)CC3=O (configuration not stated)	28%	24%	6.65%	15%	12%	-7.8%	19%	20%	6.8%	11%	27%	-12.8%	24%	23%	-3%	22%	15%	-6.6%
CCCCN(CCCC)CCC(=O)c1ccc2c(ccc3ccccc32)c1	19%	99% (active)	96.3% (active)	7%	99% (active)	95.5% (active)	20%	99% (active)	98.8% (active)	21%	99% (active)	87% (active)	47%	98% (active)	99% (active)	12%	99% (active)	98.8% (active)
O=Cc1ccc(-c2nccc3c2[nH]c2ccccc23)o1	23%	35%	78.2% (active)	15%	17%	26.9%	17%	20%	19.1%	12%	16%	16.1%	24%	14%	8.9%	21%	25%	-1.45%
CC(C)(C)c1ccc2c(c1)C(O)(c1ccccc1)C1OC1(C(C)(C)C)C2=O (configuration not stated)	10%	85% (active)	96.2% (active)	9%	82% (active)	94.5% (active)	16%	82% (active)	79.3% (active)	4%	87% (active)	91.7% (active)	-3%	88% (active)	94.7% (active)	31%	91% (active)	93.2% (active)
O=S(=O)(Nc1ccc(Cl)cc1)c1ccccc1	-3%	50%	76.5% (active)	-14%	32%	46%	1%	80% (active)	47.7%	-9%	81% (active)	20.9%	-8%	56%	53.9%	-5%	63%	45.5%
Nc1c(-c2ccc(Cl)cc2)[n+]([O-])c2ccccc2[n+]1[O-]	-16%	4%	19.2%	-8%	-10%	13.2%	1%	-10%	34.4%	24%	11%	47.7%	-3%	11%	8.45%	15%	6%	37.2%
CCOC(=O)Cc1csc(/N=C\c2c(O)c3ccccc3oc2=O)n1	22%	38%	-4.35%	16%	25%	-32.4%	22%	37%	-10.9%	26%	21%	18.7%	20%	42%	-27.1%	24%	45%	41.4%
CC(=O)c1c2c(cc3c1CC1(C3)Cc3cc4c(c(C(=O)O)c3C1)CCCC4)CCCC2 (configuration not stated) (tested in a mixture with another compound)	90% (active)	99% (active)	77.7% (active)	84% (active)	99% (active)	97% (active)	94% (active)	99% (active)	97.8% (active)	94% (active)	99% (active)	97.9% (active)	82% (active)	99% (active)	96% (active)	96% (active)	99% (active)	98% (active)
CCC(/C=C/C(C)C1CCC2C3CC=C4C/C(=N/NC(N)=O)CCC4(C)C3CCC12C)C(C)C (configuration not stated)	-7%	6%	9.95%	-3%	2%	9.3%	-3%	-5%	50.9%	-7%	-9%	-1.15%	-3%	2%	24.1%	-3%	5%	28.9%
